# High-throughput results deposited in PubChem by National Center for Advancing Translational Sciences (NCATS).
# Pf growth 96h: P. falciparum growth inhibition at 96 hours; actives 6.9% (n = 320,000); P. falciparum luciferase reporter growth, 96 h; Potency, µM (doses to about 28.7 µM), inactives show at the highest dose activity change, negative = inhibition, most hits filed as inhibitors; also: potency is read from the fitted curve at half-maximal effect; % is scaled to controls: 0 for no effect and ±100 for the full control effect
#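 Plates of compound plus infected erythrocytes (2% hematocrit, 0.05% parasitemia final) incubate 96 hours, 37 C, 5% CO2. Detection reagent added; reduced luminescence from the parasites' luciferase reporter flags inhibition.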
# CHX counter: counter-screen hit for Shiga toxin inhibitors, cycloheximide. actives 12% (n = 300,000). AID 2314. cell reporter, cycloheximide protein synthesis inhibition counterscreen. max response, %; in the data active = max response mostly above about 13%, no sharp cut-off; inactive = mostly below about 14%; also: read at 38.3 µM for the half of the compounds with a filed dose; 0% is about no effect
# Shiga inhibitor: inhibitors of Shiga toxin in Vero cells | actives 9.2% (n = 290,000) | Vero cells, Shiga toxin protein synthesis inhibition reporter | inhibition, % at 38.7 µM; in the data active = inhibition mostly above about 28%, no sharp cut-off; inactive = mostly below about 43%; also: 0% is about no effect
# AMA1 RON2 block: AMA1-RON2 (P. falciparum) interaction inhibition. AlphaScreen AMA1-biotinylated RON2 peptide binding. Potency, µM (highest dose often 58.2 µM), for the others: top-dose activity change, negative = inhibition, hits mostly inhibitors. actives 0.2% (n = 360,000);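 also: potency is read from the fitted curve at half-maximal effect; 0% = vehicle wells and -100% = peptide control; nearly all actives have a fitted effect of over 45% in size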
#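 AMA1 (3D7) with his tag at 25 nM final met compounds first, then biotinylated RON2 peptide at 25 nM; detection used donor plus acceptor beads, 10 µg/mL apiece, read by AlphaScreen after 30 min at room temperature.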
# Pf growth 48h: P. falciparum growth inhibition at 48 hours (one generation); P. falciparum luciferase growth in erythrocytes, 48 h; Potency, µM (doses to about 28.7 µM), for the others: top-dose activity change, negative = inhibition, most hits filed as inhibitors; actives 5.9% (n = 310,000); AID 504832; also: potency is read from the fitted curve at half-maximal effect; % is scaled to controls: 0 for no effect and ±100 for the full control effect
#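 Firefly luciferase activity from engineered P. falciparum reports growth; inhibitors lower the luminescent signal. Cultures contained 2% hematocrit erythrocytes at 0.1% final parasitemia.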
# SARS PLpro yeast: blocks SARS-CoV papain-like protease in a yeast assay; S. cerevisiae expressing SARS-CoV PLpro, growth rescue; Potency, µM (titrated, usually from 32.9 µM), inactives show top-dose activity, positive = growth rescue, most hits filed as activators; actives 0.19% (n = 330,000); calls by dose curve; also: potency is read from the fitted curve at half-maximal effect; 0% is about no effect; nearly all actives have a fitted effect of over 55% in size
# The depositor's hits bear a star; i = inactive; ? = inconclusive; . = no result shown; [ ] = dose if it differs, or a comment. This is a sample that favours compounds with a hit; in the whole collection about 19% have one here. Unless noted, calls follow the shape of the dose curve; as a rule, active = well fitted curve in the direction sought with a large enough effect; inconclusive = small, poorly fitted or top-dose-only effect, or another doubt; inactive = no such curve, though single readings can be large; an effect the other way counts as inactive or inconclusive.
SMILES,Pf growth 96h,CHX counter,Shiga inhibitor,AMA1 RON2 block,Pf growth 48h,SARS PLpro yeast
COc1ccc(NC(=O)/C(C#N)=C\c2ccc(Br)o2)cc1,-2%,22*,25,6%,1%,0%
Cc1ccccc1-n1cnc2c(sc3nc(N4CCOCC4)c4c(c32)CCCC4)c1=O,?,-1,21,?,10µM*,1%
Cn1ccc(NC(=O)c2ccc([N+](=O)[O-])cc2)n1,24%,.,.,-1%,-1%,-4%
COc1cccc(NC(=O)N(Cc2cc3cc(C)cc(C)c3[nH]c2=O)CC2COCCO2)c1 (stereo not drawn),61%,-2,-15,-2%,9.3µM*,8%
CCCn1c(=O)c(C(=O)N/N=C/c2ccccc2F)c(O)c2ccccc21,39%,13*,30,2%,110%,1%
O=C(Nc1ccc2ccccc2c1)C(c1ccc(C(F)(F)F)cc1)n1c(=O)c(-c2cc3ccccc3[nH]2)nc2ccccc21 (stereo not drawn),.,.,.,12%,.,.
COC(=O)c1sccc1NC(=O)Nc1cccc(OC)c1,-2%,45*,40*,1%,17%,-11%
COc1cccc(-n2cnnc2SC(C)C(=O)NC2CCCC2)c1 (stereo not drawn),?,.,.,0%,?,6%
CCCN1C(=O)SC(CC(=O)Nc2ccccc2)C1=O (stereo not drawn),?,1,22,2%,24%,14%
O=C(OCc1cn(-c2ccc(Cl)cc2)nn1)c1ccccc1,63%,1,18,4%,6%,-4%
COc1ccccc1N1CCN(C2CCN(C(=O)COc3ccccc3)CC2)CC1,12%[5.75 µM],-5,-4,-1%,0%,0%
c1ccc(-c2noc(CSc3nnnn3C3CCCCC3)n2)cc1,3%,28*,46,-1%,70%,1%
CCN1CCN(Cc2ccc(NC(=O)c3cc(NC(=O)c4cnn(-c5ccccc5)c4N)cc(OC)c3)cc2C(F)(F)F)CC1,0.83µM*,-2,6,-12%,1.9µM*,0%
Cn1c(Cl)cnc1C(O)(c1ccccc1)c1ccccc1,9%,-1,-16,-5%,-15%,0%
COc1ccc(N2C(=O)CN(Cc3ccc(OC)c(OC)c3)C2=S)cc1,?,-6,-9,-3%,-9%,-3%
Cc1cc(C(=O)Nc2ccc3ccccc3c2)c(C)o1,22%,32*,96*,-10%,293%,-5%
CSc1n[nH]c(NC(C)=O)n1,8%,0,-28,6%,1.2µM*,2%
CCc1ccc2c(Cl)c(C(=O)N/N=C/c3c[nH]c4ccccc34)sc2c1,?,22*,30,11%,6%,-12%
Cc1ccc(-n2c(C)cc(C(=O)COc3c(CO)cc(F)cc3CO)c2C)cc1C,9.3µM*,-2,-9,-10%,?,0%
Cc1cc(OC2CCCCC2)nc(NCc2ccccc2)n1,5.2µM*,-7,-6,-1%,?,-1%
CCOc1ccc(C(C(=O)NC(C)(C)C)N(CCOC)C(=O)CCC(=O)Nc2ccccn2)cc1 (stereo not drawn),-12%,-3,-1,17%,7%,0%
Cc1ccccc1NC(=O)/C(C#N)=C/c1ccsc1,?,25*,37*,-7%,1%,-3%
C=CCN1C(=O)/C(=C2/Sc3ccccc3N2CC)SC1=S,85%,2,-11,5%,?,2%
COc1ccc(C(=O)Nc2nc(C)cs2)cc1S(=O)(=O)N1CCCC1,?,-2,3,1%,-17%,1%
O=C(O)c1ccc(OCc2ccc(C(=O)O)o2)cc1,104%,15*,32,-4%,12%,1%
SMILES,Pf growth 96h,CHX counter,Shiga inhibitor,AMA1 RON2 block,Pf growth 48h,SARS PLpro yeast
COC(=O)C1Cc2c([nH]c3ccccc23)C2CCC(=O)N12 (stereo not drawn),.,.,.,-5%,.,.
COc1ccc(OC)c(CNC(=O)CCCc2cn(C)c3ccccc23)c1,?,-2,-9,-29%,23%,-3%
O=C(N/N=C/c1nn(-c2ccccc2)cc1-c1ccccc1)c1ccncc1,-101%,22,29,11%,?,11%
O=C(Cn1ccc(NC(=O)OCc2ccccc2)nc1=O)NCc1ccc2c(c1)OCO2,0%,.,.,-22%,19%,6%
Cc1ccc2c(CC(=O)N3CCN(c4ccccc4)CC3)coc2c1,62%,9,2,-21%,28%,0%
Cc1ccc(Nc2c(-c3ccco3)nc3ccccn23)cc1,38%,30*,97*,-14%,?,-21%
CCn1cc(C=C2C(=O)c3ccccc3C2=O)c2ccccc21,?,12*,-13,14%,-1%,4%
NC(=O)C1CCN(c2cc(Cl)ccc2[N+](=O)[O-])CC1,6%,6,11,-5%,-5%,1%
CCOC(=O)C1=NNC(C(=O)c2ccc(C)cc2)C1c1ccc(OC)cc1 (stereo not drawn),.,13,-15,21%,12µM*,7%
Cc1c(C)n(CC(O)CN2CCOCC2)c2ccccc12 (stereo not drawn),-3%,-3,4,-15%,2%,-2%
COc1cc2c(cc1OC)CN(c1ccc([N+](=O)[O-])c(C(F)(F)F)c1)CC2,?,-3,-6,-19%,?,-11%
Cc1ccccc1NC(=O)Cc1nc(COC(=O)c2cccc([N+](=O)[O-])c2)cs1,4.1µM*,1,-3,5%,-9%,-1%
C=CCn1c(N)c(C(=O)OC(C)(C)C)c2nc3ccccc3nc21,.,6,-6,-1%,.,-10%
CC(C)N(C(C)C)S(=O)(=O)c1ccc(N2CCc3ccccc3C2)nc1,?,32*,58*,-11%,?,-10%
COc1ccc(O)c(-c2[nH]ncc2C(=O)c2cccc(C)c2)c1,5%,-3,-3,103%,-5%,1%
COc1ccc(C2(c3ccc(OC)cc3)NC(=O)N(CC(=O)Nc3ccccc3C(F)(F)F)C2=O)cc1,12µM*,2,-23,4%,?,-2%
CCNC(=O)OCc1cn(-c2ccccc2)nn1,48%,14,30,5%,i,-1%
COc1ccc(C2(c3ccc(OC)cc3)NC(=O)N(CC(=O)Nc3ccc(C(N)=O)cc3)C2=O)cc1,?,5,-11,17%,?,18%
COc1ccc(-c2nnc(SCC(=O)N(C)C3CCS(=O)(=O)C3)n2CC(C)C)cc1 (stereo not drawn),.,.,.,7%,.,.
